# An excerpt weighted towards active compounds, which were near 2.1% of everything screened.
# EP2 antag – human EP2 receptor antagonists, primary screen, TR-FRET cAMP, C6 glioma cells. Prostaglandin E2 receptor EP2 subtype (Homo sapiens), P43116. C6 glioma cells expressing human EP2; cells stimulated with saturating PGE2. inhibition, % at 25 µM. 0.52% of 260,000 active;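 active means percent inhibition above 40 after rounding to a whole number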;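 further: rat C6 glioma host cells with rolipram phosphodiesterase inhibitor present; the protocol text gives 20 µM as final concentration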
# Target sequence (P43116 whole entry, looked up): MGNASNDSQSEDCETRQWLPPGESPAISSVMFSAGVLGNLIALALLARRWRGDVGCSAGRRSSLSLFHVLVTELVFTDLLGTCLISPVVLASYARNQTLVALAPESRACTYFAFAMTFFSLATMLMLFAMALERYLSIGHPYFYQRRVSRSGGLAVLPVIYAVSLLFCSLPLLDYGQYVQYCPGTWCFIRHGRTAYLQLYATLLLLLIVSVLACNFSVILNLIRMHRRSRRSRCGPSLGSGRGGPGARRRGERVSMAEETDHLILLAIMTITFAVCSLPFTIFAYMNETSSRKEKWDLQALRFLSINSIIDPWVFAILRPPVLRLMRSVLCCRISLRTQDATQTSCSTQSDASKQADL
# EP2 mod – EP2 receptor modulators, cAMP readout, primary screen, cell-based, HTRF cAMP, PGE2 stimulation | Prostaglandin E2 receptor EP2 subtype (Homo sapiens), P43116 | EP2-expressing cells, cAMP HTRF FRET, PGE2 co-stimulation | induction, % at 25 µM | 0.83% of 260,000 active | AID 940, 2007;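 active means compounds whose cAMP rise, as percent of the full-agonist control response, exceeds 60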;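 further: rat C6 glioma line stably carrying human EP2 under a CMV promoter; the protocol text gives 20 µM as final concentration; 100% = response of wells given 1 µM PGE2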
# HMGR II inh – inhibitors of E. faecalis class II HMGR, primary screen, biochemical, Enterococcus faecalis; inhibition, % at 10 µM; purified E. faecalis HMGR, NADPH absorbance 340 nm kinetic; 0.41% of 190,000 active; HMG-CoA reductase (Enterococcus faecalis, mvaE);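 active means inhibition above a set limit, the median over all tested compounds plus 3 SD, cut at about 9.5% in these data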;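 further: enzyme runs in reverse so mevalonate oxidation gives rising NADPH absorbance; 0% = complete reaction with DMSO and 100% = background rate lacking mevalonate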
# GSH bead fluor – compound fluorescence on glutathione beads, profiling panel, artefact control, biophysical, 488/530 nm, flow cytometry; GSH beads flow cytometry, compound fluorescence 488/530 nm; hits give high values; fluorescence (KMESF) at 10 µM; 0.25% of 190,000 active; AID 1776, 2009; in the data active means fluorescence above about 89;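 further: glutathione beads carrying GST-tagged Bcl family fusion proteins plus one bare bead set; values are compound well signal with DMSO vehicle wells as background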
# Avidin bead fluor – green autofluorescence of compounds with avidin beads – biophysical, 488/530 nm, flow cytometry, artefact control, profiling panel. compound fluorescence 488/530 nm; hits give high values. fluorescence (KMESF) at 10 µM. 0.38% of 220,000 active. AID 1775, 2009; in the data active means fluorescence above about 47
# Numbers without * were called inactive; x = not tested or not shown.
SMILES,EP2 antag,EP2 mod,HMGR II inh,GSH bead fluor,Avidin bead fluor
COc1cccc(NC(=O)C2CC(=O)N(C)C(=Nc3cccc(F)c3)S2)c1 (stereo unspecified),7,-43,-1,23,14
Cc1ccc(N(CCc2ccccn2)N=O)cc1,18,-28,x,x,x
CCOc1ccccc1NC(=O)N1C2CCCC1CC(NC(=O)C1CC1)C2 (stereo unspecified),5,30,-3,96*,8
CCc1ccc(S(=O)(=O)Nc2cc(SCC(=O)O)c(O)c3ccccc23)cc1,10,-19,10*,10,7
COc1ccc(S(=O)(=O)N(C)c2c(C)n(C)n(-c3ccccc3)c2=O)cc1OC,11,9,1,25,107*
C/C(=N\NC(=S)NCc1ccccc1)c1ccccc1F,3,64*,-2,18,8
Cc1nc(SCC(=O)Nc2ccc(F)cc2)nc2c1CCCC2,54*,-82,x,x,x
COc1ccc(-c2nc3cc(C(C)C)ccc3o2)cc1N,11,-95,x,x,x
COCCN(C(=O)Nc1ccc(OC)cc1OC)C1CCN(C(C)C)CC1,3,11,0,35,51*
O=C(NCc1ccncc1)c1cc2nc(-c3ccco3)cc(C(F)(F)F)n2n1,4,-36,x,x,x
CCCN(C(=O)c1cc(OC)cc(OC)c1)c1nnc(-c2cccc(C)c2)s1,7,-13,x,x,x
CC1Cc2cc(C(O)CN3CCCC3)ccc2N1S(C)(=O)=O (stereo unspecified),5,-14,x,x,x
CCOc1ccc(NC(=S)N2CCN(CCN3C(=O)c4cccc5cccc(c45)C3=O)CC2)cc1,10,-39,-1,13,51*
Cc1[nH][nH]c(=O)c1C(c1ccc(OCc2cccc3ccccc23)cc1)c1c(C)[nH][nH]c1=O,12,-39,x,x,x
CCOC(=O)c1[nH]c(C)c(/C(O)=C2\C(=O)C(=O)N(CCCN3CCOCC3)C2c2cccs2)c1C (stereo unspecified),88*,14,x,x,6
COc1ccc(-c2oc3ncnc(NCCCN4CCOCC4)c3c2-c2ccc(OC)cc2)cc1,6,61*,-5,17,31
OC(CNCc1ccco1)COc1ccccc1 (stereo unspecified),4,28,0,45,6
COc1cccc(/C=C/C(=O)c2cccc([N+](=O)[O-])c2)c1,12,3,-2,9,10
Cc1cc(SCNC(=O)c2ccccc2)nc(C(C)C)n1,4,-14,0,12,13
Cn1c(Cn2cnc3ccccc32)nnc1SCC(=O)Nc1cccc(Cl)c1,12,-28,x,x,x
O=C1c2ccccc2C(Nc2cccc(C(F)(F)F)c2)N1Cc1ccco1 (stereo unspecified),21,61*,-2,43,7
Cc1noc(C)c1C(=O)N[C@H](C)Cn1nnc2ccccc21,8,12,x,x,x
Cc1ccccc1CN1CCSc2sccc2C1=O,1,62*,5,16,10
Cn1c(CCCN)nc2ccccc21,10,-1,x,x,x
CCOC(=O)c1sc(Nc2ccccc2)nc1C,12,39,-6,11,9
SMILES,EP2 antag,EP2 mod,HMGR II inh,GSH bead fluor,Avidin bead fluor
CCC(c1nnnn1C1CCCC1)N(Cc1ccc(C)cc1)Cc1cc2ccc(C)cc2[nH]c1=O (stereo unspecified),6,27,x,x,x
Cc1cc2cc(CN(CCc3ccccc3)Cc3nnnn3C3CCCCC3)c(=O)[nH]c2cc1C,10,66*,x,x,x
CC1CCCCN1CCNC(=O)C1CCN(S(=O)(=O)N2CCCCC2)CC1 (stereo unspecified),120*,17,0,34,11
COc1ccc(/C=C/C(=O)NC(=S)Nc2ccc(S(=O)(=O)Nc3cc(C)on3)cc2)cc1,45*,-134,x,x,x
O=C(Nc1nc(-c2nc3ccccc3s2)cs1)C1COc2ccccc2O1 (stereo unspecified),42*,-43,-6,14,21
CCSc1nnc(-c2ccc(C)cc2)c2ccccc12,15,11,2,15,20
CC(C)(O)C1=NOC(c2ccccc2)C1 (stereo unspecified),7,-1,-4,25,200*
COC(=O)c1c(NC(=O)c2ccco2)sc(C(=O)Nc2cc(C)ccc2C)c1C,15,-12,x,x,x
Cc1cccc2c1Sc1ccccc1CC2=O,15,64*,-1,14,31
COCCOC(=O)c1c(C)oc2ccc(OCC=C(C)C)cc12,13,46,-4,24,48*
CC[C@@H](Cn1nc(-c2ccc(F)c(F)c2)ccc1=O)NC(=O)c1cnccn1,10,9,x,x,x
CCOC(=O)c1cc(C(=O)c2cccs2)n2ccc(C(C)=O)cc12,10,64*,0,48,9
CCOC(=O)C(=O)Nc1sc(C(=O)Nc2ccccc2C)c(C)c1C(=O)OC,5,8,x,x,x
CCc1ccc2[nH]c(=O)c(CN(Cc3ccccc3OC)Cc3nnnn3C(C)(C)CC)cc2c1,22,61*,x,x,x
Cc1ccc(C(=O)N(CCc2ccccc2)CC(=O)NC2CCCCC2)s1,4,12,x,x,x
CCCCC[C@H](O)/C=C/[C@@H]1[C@@H](C/C=C\CCCC(=O)O)[C@@H](O)C[C@H]1O,10,102*,-1,21,9
O=C(CN(Cc1ccccc1C(F)(F)F)C(=O)CNC(=O)c1ccco1)NC1CCCC1,11,5,-2,36,104*
O=C1NN(c2ccccc2)C(=O)/C1=C\c1cccc(OC(=O)c2cccs2)c1,40*,-42,-6,22,12
CCCCCCOc1ccccc1C(N)=O,16,18,x,x,x
CC1CCCC(C)N1CCCNC(=O)c1cn(C(C)c2cccc(F)c2)nn1 (stereo unspecified),x,6,x,x,x
O=[N+]([O-])c1ccc(N(c2ccccc2)c2ccccc2)cc1,7,61*,-5,14,25
C=CCn1c(SCC(=O)Nc2cccc3ccccc23)nnc1-c1cnccn1,5,24,0,14,51*
CCn1c(=O)n(CC(=O)NCc2ccccc2OC)c(=O)c2ccccc21,7,12,0,32,12
CCc1ccc2[nH]c(=O)c(CN(Cc3cccs3)C(=O)Nc3cccc(Cl)c3)cc2c1,8,-35,x,x,x
COc1ccc2nc3cc(Cl)ccc3c(C#N)c2c1,4,-1,x,x,9

# Bioassay records: PubChem BioAssay, several laboratories
